About 11,000 (3.1%) of roughly 360,000 compounds were called active. Not shown: some 4% with an inconclusive outcome. Calls follow the shape of the dose curve; as a rule, active = well fitted inhibition curve with a large enough effect; inconclusive = small, poorly fitted or top-dose-only effect; inactive = no such curve, though single readings can be large or run the other way. The list comes from a sample in which actives are over-represented; it also holds similar structures and randomly drawn compounds. Entries that show only a call come without a potency.
Potency is read from the fitted curve at half-maximal effect.

The assay has as its target Schistosoma mansoni thioredoxin glutathione reductase (TGR) (UniProt Q962Y6). Put plainly: qHTS Assay for the Inhibitors of Schistosoma Mansoni Peroxiredoxins. Also: nearly all actives have a fitted effect of over 60% in size. As to conditions: purified TGR, DTNB reduction, TNB absorbance 405 nm; series mostly up to 114 µM. Put shortly: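 Kinetic colorimetric format: TGR-catalysed, NADPH-driven DTNB reduction monitored via TNB absorbance. Enzyme dispensed at 20 nM; compound exposure 15 min at room temperature before reaction start.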
A general note: In qHTS, concentration-response curves come from the screen itself.
In the case of `CCc1ccccc1NS(=O)(=O)c1ccc2nc(-c3ccccc3)[nH]c2c1`, the Potency result was “inactive”. With `Cc1n[nH]c(=O)c2c(NC(=O)COC(=O)c3ncc(Cl)c(Cl)c3Cl)oc(C)c12` the figure was 15.8 µM (active); with `Oc1c(C(c2ccccc2Cl)N2CCOCC2)sc2nc(-c3ccco3)nn12` (stereo unspecified), “inactive”. Consider `O=C(/C=C/c1ccccc1)Nc1cc(-c2nc3cc(Cl)ccc3o2)ccc1Cl`, for which the Potency result is “inactive”. With `Cc1ccccc1OCc1nc2c3cnn(-c4ccccc4F)c3ncn2n1` the entry was “inactive”. Regarding `CCc1nn(CC(=O)NCC(C)c2ccccc2)c(=O)c2cc3occc3n12` (stereo unspecified), the Potency entry was “inactive”. In the case of `CC1=C(c2ccc(C)c(C)c2)S(=O)(=O)NC1=NCc1ccccc1Cl`, the Potency entry is “inactive”. With `O=C(COC(=O)Cn1cnc2ccccc2c1=O)NCc1ccccc1Cl`, the Potency result was “inactive”. In the case of `CC(=O)N1CC(C)c2scc(C)[n+]2-c2ccccc21` (stereo unspecified), the Potency is 1.58 µM (active).

Turning to `O=C(Nc1cccc([N+](=O)[O-])c1)c1ccc2c(c1)OCO2`, the Potency entry was “inactive”.

Turning to `CN(c1ccccc1)S(=O)(=O)c1ccc(Cl)c(C(=O)OCC(N)=O)c1`, the Potency entry is “inactive”. Under `CC(C)c1ccc(NS(=O)(=O)c2ccc3[nH]cc(C(=O)NC4CCCC4)c(=O)c3c2)cc1` stands “inactive”; under `COc1cc(NC(=O)c2noc3c2CSc2ccccc2-3)cc(OC)c1OC`, 0.794 µM (active).

`Cc1cccc(NC(=O)CN2CCCN(S(=O)(=O)c3ccc(Br)s3)CC2)c1`: the Potency was 25.1 µM (active). Take `O=c1c2cccnc2n(Cc2cccc(F)c2)c(=O)n1Cc1ccccc1Cl`: the Potency result is “inactive”. For the compound `Cc1nn(CC(=O)NCc2ccccn2)c(C)c1[N+](=O)[O-]`, the Potency result was “inactive”.

For `CCN(CC(=O)Nc1ccc(C)c(S(=O)(=O)N(C)C)c1)Cc1ccccc1`, the Potency result is “inactive”. As for `CCOc1cccc(CNC(=O)c2ccc(N3CCCC3)c(NC(=O)Nc3ccccc3CC)c2)c1`, the Potency result is “inactive”. Take `CCOc1ccc(CNC(=O)c2ccc(CS(=O)c3ccccc3)o2)cc1` (stereo unspecified): the Potency result is “inactive”. In the case of `COc1cccc(N2CC(NS(=O)(=O)c3ccc(Cl)cc3)CC2=O)c1` (stereo unspecified), the Potency result is “inactive”. As for `COc1ccc(NC(=O)C2CCN(c3ccc(Sc4ccc(C)cc4)nn3)CC2)c(OC)c1`, the Potency result is “inactive”. Take `CN(C)N=Nc1ccc2nc[nH]c2c1`: the Potency is 39.8 µM (active).

Take `COc1ccc(CN(C)C(=O)Cc2c[nH]c3ccccc23)c(OC)c1OC`: the Potency result was “inactive”. With `Cc1cccc(S(=O)(=O)c2cn(Cc3ccccc3)c3cc(N4CCOCC4)c(F)cc3c2=O)c1` the entry was “inactive”. For the compound `Cn1c(=O)c(Sc2ccc(Cl)cc2)c(O)c2ccccc21`, the Potency entry is “inactive”.

Consider `Cc1ccc(NN=Nc2nc3c([nH]2)c(=O)n(C)c(=O)n3C)cc1`, for which the Potency was 56.2 µM (active). With `c1coc(-c2nc3nc4ccccc4n3nc2-c2ccco2)c1` the figure was 44.7 µM (active). Consider `O=C1[C@@H]2C(c3cccnc3)=NO[C@@H]2C(=O)N1c1ccc(Cl)cc1Cl`, for which the Potency is 8.91 µM (active). As to `COc1ccc(OCC(=O)Nc2nnc(-c3ccco3)s2)cc1`, the Potency is 28.2 µM (active). Turning to `O=C(Nc1ccc(Br)cc1)c1cc2nc(-c3ccccc3)cc(-c3ccccc3)n2n1`, the Potency entry is “inactive”. As for `O=C(NC(=S)Nc1cccc(-c2ccc(CO)o2)c1)c1cccs1`, the Potency was 20 µM (active). In the case of `CC(C)C1C2=C(CC(C)(C)CC2=O)ON1c1ccccc1` (stereo unspecified), the Potency was 28.2 µM (active). In the case of `CC(C)N(C)C(=O)CCc1nnc(CCc2c[nH]c3ccccc23)o1`, the Potency entry was “inactive”. Consider `CCOc1cc(NC(=O)CCl)c(OCC)cc1NC(C)=O`, for which the Potency was 44.7 µM (active). With `Cc1nc2ccc(S(=O)(=O)N(CC(=O)Nc3ccc(F)cc3)Cc3ccccc3)cc2s1` the entry was “inactive”; with `COc1ccccc1NC(=O)c1sc2nc(C)c(C(=O)Nc3ccc(Cl)cc3)c(-c3ccc(Br)cc3)c2c1N`, “inactive”; with `CCOC(=O)C(=CNNc1ccsc1C(=O)OC)C(=O)OCC`, 20 µM (active). For `CCOC(=O)C1CCN(C(=O)CSc2c3c(nc4ccc(Cl)cc24)CCCC3)CC1`, the Potency entry is “inactive”. Under `COc1cccc(N2CCN(S(=O)(=O)c3ccc4c(c3)CCCN4C(C)=O)CC2)c1` stands “inactive”; under `Cc1ccc2nc(SCC(=O)N3CC(C)OC(C)C3)nc(=O)n2c1` (stereo unspecified), “inactive”.

Turning to `COc1cccc(N2C(=O)CC(N3CCc4ccccc4C3)C2=O)c1` (stereo unspecified), the Potency was 39.8 µM (active). Under `CC(C)Cn1c(=O)c2ccccc2n2c(CCC(=O)N3CCN(c4cccc(Cl)c4)CC3)nnc12` stands “inactive”. Under `Cc1oc2c(c1C(=O)Nc1ccc(F)c(F)c1)C1=NCCN1C=N2` stands “inactive”; under `CCS(=O)(=O)C1=NSC2=NC(=O)/C(=C\c3ccc(OS(=O)(=O)c4ccccc4)cc3)C(=N)N21`, “inactive”; under `COC(=O)c1cc2occc2n1Cc1nc(-c2ccc(C)cc2)oc1C`, “inactive”.

In the case of `CCOC(=O)c1c(-c2ccccc2)oc2ccc(OCC(=O)NN)cc12`, the Potency result was “inactive”. Turning to `Cc1ccc(/C=C/C(=O)Nc2cc(S(=O)(=O)N3CCCCCC3)ccc2OCC(F)(F)F)o1`, the Potency result is “inactive”. Under `Cc1cccc(NC(=O)c2ccc(F)c(S(=O)(=O)N(C)C3CCCCC3)c2)c1` stands “inactive”; under `Cc1cc(S(=O)(=O)Nc2ccc(C(=O)NCC(c3ccco3)N3CCCC3)cc2)ccc1F` (stereo unspecified), “inactive”; under `CCOc1ccc(N(Cc2ccccc2)C(=O)c2nc(SCC)ncc2Cl)cc1`, “inactive”. In the case of `O=C(Nc1ccc2nc(SCC(=O)N3CCCc4ccccc43)sc2c1)c1ccc(F)cc1`, the Potency result is “inactive”.

Turning to `O=C(CCCCn1c(=O)c2ccccc2n(CC(=O)Nc2cccc(C(F)(F)F)c2)c1=O)NCc1ccc2c(c1)OCO2`, the Potency result was “inactive”. On to `O=C(/C=C/NNC(=O)c1cccc(Br)c1)c1ccccc1`, for which the Potency entry was “inactive”. As for `CCOc1ccc(-c2nonc2NC(=O)c2oc3ccc(CC)cc3c2C)cc1`, the Potency entry was “inactive”. `COc1cc(OC)c(OC)cc1/C=C/c1nc2cc3ccccc3cc2c(=O)n1-c1ccc(F)c(Cl)c1`: the Potency entry is “inactive”. Under `COc1cccc(CNCc2c(C(=O)O)n(Cc3ccc(C)cc3)c3cc(C)ccc23)c1OC` stands “inactive”; under `Cc1c(NC(=O)CCCOc2ccccc2)cccc1[N+](=O)[O-]`, “inactive”; under `COc1ccc(CCNC(=O)C(=O)NCC2CCCN2S(=O)(=O)c2cccs2)cc1OC` (stereo unspecified), “inactive”.

Turning to `CC(=O)N1CCCc2cc(S(=O)(=O)N3CCC(C(=O)NCc4ccc(C)cc4)CC3)ccc21`, the Potency entry was “inactive”. With `Cc1nc(SCC(=O)Nc2ccc(C(=O)O)cc2)n[nH]1` the entry was “inactive”; with `Cc1cc(C)c(-c2n[nH]c3c2C(c2ccccc2F)N(CCO)C3=O)c(O)c1` (stereo unspecified), “inactive”. As for `O=C(c1ccco1)N1CCN(CCOc2ccccc2)CC1`, the Potency entry is “inactive”. With `COc1ccc(-c2cc(C(=O)NCc3cc(OC)c(OC)c(OC)c3)[nH]n2)cc1` the entry was “inactive”; with `Cc1ccc(-c2nnc(Nc3cccc(Br)c3)c3ccccc23)cc1S(=O)(=O)NCC1CCCO1` (stereo unspecified), “inactive”; with `COc1ccc(CC(=O)Nc2ccc(-c3nc4ccccc4s3)c(C)c2)cc1`, “inactive”. Under `O=C(Nc1cc(-c2nc3ccccc3o2)ccc1Cl)c1cc([N+](=O)[O-])ccc1N1CCOCC1` stands “inactive”.

`Cc1ccc(C(=O)N/N=C\c2cc(Br)c(Br)o2)cn1`: the Potency is 22.4 µM (active). Under `COc1cccc(NC(=O)COC(=O)CCOc2ccccc2OC)c1` stands “inactive”; under `CCOC(=O)C1CCN(c2nc3c(S(=O)(=O)c4ccc(CC)cc4)nnn3c3ccc(Cl)cc23)CC1`, “inactive”; under `Cc1ccc(C)c(N2CCN(C(=O)CCc3c(C)nc4c(c3C)c(=O)n(C)c(=O)n4C)CC2)c1`, “inactive”. For the compound `CC(=O)Nc1ccc(S(=O)(=O)NC2(C(F)(F)F)C(=O)Nc3c2c(=O)[nH]c(=O)n3Cc2ccccc2)cc1` (stereo unspecified), the Potency result was “inactive”. Turning to `CNC(=O)NC(=O)CSc1nnc(-c2ccc(F)cc2)n1CC1CCCO1` (stereo unspecified), the Potency entry was “inactive”. For the compound `CCOc1ccccc1C(=O)NCC(c1ccc(N(C)C)cc1)N1CCCC1` (stereo unspecified), the Potency result is “inactive”. Regarding `COc1ccc(CCNC(=O)c2ccc(CSCc3ccc(C)cc3)o2)cc1OC`, the Potency entry is “inactive”.

With `COC(=O)c1ccc(/C=C2/C(=O)Oc3ccccc32)cc1`, the Potency result was “inactive”. Consider `COc1ccc(Cn2c(C(=O)O)c(CNCCc3cccs3)c3ccc(OC)cc32)cc1`, for which the Potency result is “inactive”. Under `Cc1ccc(Cn2c(C)c3cnn(CC(=O)NCc4ccccc4)c(=O)c3c2C)cc1` stands “inactive”; under `CCCc1cc(=S)n2c([nH]c3ccccc32)c1C#N`, 0.631 µM (active). With `CCOc1cccc(/C=N/N2C(=O)CSC2=S)c1O`, the Potency was 3.55 µM (active). Turning to `O=C(Cn1ncn2nc(-c3cccs3)cc2c1=O)NCc1cccc(Br)c1`, the Potency entry is “inactive”. As to `Cc1ccc(C(=O)N2CCc3cc(CNC(=O)c4ccc(Br)cc4)ccc32)cc1`, the Potency entry is “inactive”. Turning to `CCN(CC)CCNC(=O)Cn1ncc2c3ccccc3n(Cc3ccccc3C)c2c1=O`, the Potency entry was “inactive”.

As for `O=C(CCN1CCCCC1)NCC(=O)Nc1ccc(Br)cc1C(=O)c1ccccc1`, the Potency result was “inactive”. Under `CCc1ccccc1N1CC(c2nc3ccccc3n2CCCCOc2ccccc2)CC1=O` (stereo unspecified) stands “inactive”. For the compound `Cc1cc(C)c(NC(=O)Cn2c(SCC(=O)NCc3ccccc3)nc3ccccc32)c(C)c1`, the Potency result is “inactive”. Turning to `Cc1cccc(-n2ncc(C(=O)N3CCc4ccccc4C3)c2C2CCN(C(=O)OC(C)(C)C)CC2)c1`, the Potency result was “inactive”. For `COc1ccc(CCN=C2SCC(=O)N2Cc2ccccc2)cc1OC`, the Potency result was “inactive”. Consider `Cc1cc(C)c(S(=O)(=O)n2cc(C(C)C(N)C(=O)O)c3ccccc32)c(C)c1` (stereo unspecified), for which the Potency was 10 µM (active). With `COc1cc(NC(=O)Nc2ccc(C)cc2)cc([N+](=O)[O-])c1` the entry was “inactive”.

As for `CCC(C)NC(=O)CCCc1ccccc1` (stereo unspecified), the Potency entry is “inactive”. On to `Cc1ccc2nc(SCC(=O)Nc3cccc4ccccc34)nc(=O)n2c1`, for which the Potency entry was “inactive”.

As to `CCCNC(=S)N1CCC(NC(=O)c2ccc(OC)cc2)CC1`, the Potency entry is “inactive”.

For `CC(=O)Nc1c(C)nn(-c2ccccc2)c1N1CCC(C(=O)Nc2cc(Cl)ccc2C)CC1`, the Potency result is “inactive”. As to `Cc1ccc2c(c1)N(C(=O)CCC(=O)NCc1ccccc1F)CC(C)O2` (stereo unspecified), the Potency result is “inactive”.

For the compound `CC(C)(C)Nc1c(-c2cccs2)nc2ccccn12`, the Potency was 50.1 µM (active). For the compound `CCC(=O)CC(c1ccc([N+](=O)[O-])cc1)c1c(O)c2ccccc2oc1=O` (stereo unspecified), the Potency result is “inactive”.

The values are drawn from PubChem BioAssay AID485364 (National Center for Advancing Translational Sciences (NCATS), 2010).
